Source: PubChem BioAssay (several laboratories)
Shn3 inh set2 = reduction of Shn3 3'UTR firefly luciferase signal, primary screen, Schnurri-3 inhibitor project, cell-based, Clone20 osteoblasts, set 2 | inhibition, % at 12.5 µM | hit rate 0.52% among 360,000 | Clone20 osteoblast Shn3 3'UTR firefly luciferase, 24 h;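 active = mean inhibition of at least 75% with every replicate also reaching 75%; inconclusive = mean inhibition at least 75% but some replicate below; inactive = mean inhibition below 75%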;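 also: 0% = median of neutral control wells and 100% = pilot-screen positive control compound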
PAX8 inh HTS = inhibitors of PAX8-driven TPO luciferase reporter, primary screen, RMG-I cells, single concentration. hit rate 1.2% among 360,000. SteadyGlo, 24 h. inhibition, % at 12.6 µM;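 active = mean replicate inhibition at least 60% with every replicate also reaching 60%; inconclusive = only one of the two criteria is met; inactive = mean below 60% and not all replicates reaching 60%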;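 also: luciferase light reporting Pax8 driven TPO promoter activity; plate controls were median of neutral control wells for no effect and mitoxantrone controls for full effect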
CSC inhib = cancer stem cell viability inhibitors, primary screen, luminescence; cancer stem cell-like cells viability; inhibition, % at 7.5 µM; hit rate 1.1% among 300,000; AID 2717, 2010; in the data active = inhibition above about 75%; inconclusive = no clear call, values can overlap the other calls; tested in HMLE shEcad cells
Mdm2 MdmX PPI = inhibitors of human Mdm2-MdmX association, primary screen, cell-based, luminescence, split luciferase, SaOS-2, uHTS | Protein Mdm4 (Homo sapiens) + E3 ubiquitin-protein ligase Mdm2 (Homo sapiens), … | SaOS-2 split-luciferase Mdm2/MdmX complementation | inhibition, % at 8 µM | hit rate 3% among 330,000 | AID 485346, 2010;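 active = inhibition of at least 50% at 8 µM in the primary screen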
Beta cell apopt = inhibitors of cytokine-induced beta cell apoptosis, primary screen, luminescence. INS-1E cytokine-induced death, ATP luminescence, 48 h; percent of positive-control rescue, neutral wells zero. protection from apoptosis, % (no concentration beside the values). hit rate 0.8% among 300,000;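 active = Every replicate reaches about 75%, or at least half do and their mean reaches it too, limit read from the data; inconclusive = At least half of replicates reach the limit but their mean does not; inactive = Under half of replicates reach the limit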;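 also: 0% = cytokine-treated negative control wells and 100% = positive control rescue; higher means more ATP so stronger rescue from cytokine killing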
Gli-Sufu antag = Gli-Sufu pathway antagonists, primary screen, luciferase luminescence, Sufu-KO-LIGHT cells, uHTS. Sufu-KO-LIGHT fibroblasts, Gli luciferase reporter luminescence. inhibition, % at 5 µM. hit rate 0.74% among 340,000;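 active = inhibition above about 55%, limit read from the data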;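 also: 0% = DMSO-treated cells and 100% = wells with medium but no cells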
An asterisk follows results filed as active; ! = a repeat was not active. An excerpt weighted towards active compounds, which were near 4% of everything screened.

`COC(=O)c1ccc(/C=C/c2c(-c3ccc(OC)cc3)oc3ccc(N4CCOCC4)cc23)cc1` gave Shn3 inh set2 -37, PAX8 inh HTS -22, CSC inhib 109*, Mdm2 MdmX PPI 33, Beta cell apopt 6 and Gli-Sufu antag 0.
O=C(NCc1cccnc1)c1ccc(NC(=O)c2ccc(Br)cc2)cc1 was read as Shn3 inh set2 63, PAX8 inh HTS 1, CSC inhib 85*, Mdm2 MdmX PPI 32, Beta cell apopt 140* and Gli-Sufu antag 23.
Screening Cc1occc1C(=O)N/N=C/c1c[nH]c2ccccc12 returned Shn3 inh set2 -54, CSC inhib 9, Mdm2 MdmX PPI -43, Beta cell apopt 1 and Gli-Sufu antag -30.
`CCCN(C)C[C@H]1OCCCC[C@H](C)Oc2ccc(NS(=O)(=O)c3ccc(C)cc3)cc2C(=O)N([C@@H](C)CO)C[C@@H]1C` gave PAX8 inh HTS 23.
`O=C(NC12CC3CC(CC(C3)C1)C2)c1ccc(-c2cccc(Cl)c2)o1` gave Shn3 inh set2 -57, PAX8 inh HTS -183, CSC inhib 95*, Mdm2 MdmX PPI 28, Beta cell apopt 16 and Gli-Sufu antag -5.
Screening O=C(NCCN1CCCCC1)[C@@H]1[C@@H](CO)[C@@H]2Cn3c(cccc3=O)[C@H]1N2C(=O)C1CC1 returned PAX8 inh HTS -6.
Screening Cc1noc(C)c1NC(=O)NCC[C@H]1CC[C@H](NC(=O)Nc2cccc(Cl)c2)[C@@H](CO)O1 returned PAX8 inh HTS -14.
For O=C(Nc1ccccc1)N1CCCCN2[C@H](CO)[C@H](c3ccc(C#CC4CC4)cc3)[C@H]2C1 the results were PAX8 inh HTS 5.
Screening Cc1ccccc1-c1ccc([C@H]2[C@@H](CO)N3CCCCN(C(=O)NC4CCCC4)C[C@H]23)cc1 returned PAX8 inh HTS 35.
Cc1ccc(S(=O)(=O)N(C)C[C@H]2Oc3ccc(NC(=O)CCCN(C)C)cc3C(=O)N([C@@H](C)CO)C[C@H]2C)cc1 was read as PAX8 inh HTS 0.
Screening O=C(Nc1ccc(F)cc1)N1C[C@@H]2N[C@H](C1)C2c1ccc(-c2ccccc2F)cc1 (stereo partly drawn) returned PAX8 inh HTS 108*!.
`CC(=NNc1nc2ccccc2o1)c1cc2ccccc2cn1` gave Shn3 inh set2 80 and Gli-Sufu antag 92*.
Oc1nc(Nc2cccc(Cl)c2)sc1/C=C1\C=Nc2ccccc21 was read as Shn3 inh set2 -19, PAX8 inh HTS 5, CSC inhib 109*, Mdm2 MdmX PPI 0, Beta cell apopt -3 and Gli-Sufu antag -1.
Screening Cc1ccc2c(c1)c1c3n2CCN(C(=O)CN2CCN(C)CC2)C3CCC1 (stereo not drawn) returned Shn3 inh set2 12, PAX8 inh HTS 18, CSC inhib 21, Mdm2 MdmX PPI 43, Beta cell apopt -2 and Gli-Sufu antag 18.
O=S(=O)(N[C@H]1CC[C@@H](CCn2cc(-c3ccc(F)cc3)nn2)O[C@@H]1CO)c1ccccc1F was read as PAX8 inh HTS 8.
Screening Cc1ccc(NC(=O)C2CCN(S(=O)(=O)c3ccc4c(c3)NC(=O)C(C)S4)CC2)c(C)c1 (stereo not drawn) returned Shn3 inh set2 43, PAX8 inh HTS 9, CSC inhib -5, Mdm2 MdmX PPI 33, Beta cell apopt -2 and Gli-Sufu antag 24.
O=C(C1CCCC1)N1[C@@H](CO)[C@@H](c2ccccc2)C12CN(CCC(F)(F)F)C2 was read as PAX8 inh HTS -38.
`CCOC(=O)c1c(CSc2ccc(C)cc2)n(C)c2cc(Br)c(O)c(CN(C)C)c12` gave Shn3 inh set2 8, PAX8 inh HTS 31, CSC inhib 97*, Mdm2 MdmX PPI 31, Beta cell apopt 3 and Gli-Sufu antag 31.
`CCN(CC)c1ccc(NC2=C(Cl)C(=O)c3ccccc3C2=O)cc1` gave Shn3 inh set2 97*, CSC inhib 106*, Beta cell apopt 1 and Gli-Sufu antag -40.
Screening COc1ccc(S(=O)(=O)Nc2ccc3c(c2)C(=O)N([C@H](C)CO)C[C@@H](C)[C@H](CN(C)S(=O)(=O)c2ccc(Cl)cc2)OCCCC[C@H](C)O3)cc1 returned PAX8 inh HTS 83*.
For CCN(CCNC(=O)C1CCN(S(=O)(=O)c2c(C)noc2C)CC1)c1ccccc1 the results were Shn3 inh set2 -1, PAX8 inh HTS 4, CSC inhib 1, Mdm2 MdmX PPI 12, Beta cell apopt 6 and Gli-Sufu antag 7.
`CC(C)C[C@@H](CN1CCC[C@H]1CN1C(=O)C(=O)NC[C@@H]1Cc1ccccc1)N1C[C@H](Cc2ccc(O)cc2)N(CC2CCCCCC2)C(=O)C1=O` gave PAX8 inh HTS 68*.
For O=[N+]([O-])c1cc(Cl)ccc1Sc1ccccn1 the results were PAX8 inh HTS -13, CSC inhib 4, Mdm2 MdmX PPI 2 and Gli-Sufu antag 8.
`COc1cc(NC(=O)c2ccnc(N)c2)cc(C(=O)Nc2cccc(C(F)(F)F)c2)c1` gave Shn3 inh set2 -2, PAX8 inh HTS 52, CSC inhib 97*, Mdm2 MdmX PPI 24, Beta cell apopt 1 and Gli-Sufu antag 1.
COc1ccc(S(=O)(=O)N[C@@H]2CC[C@H](CC(=O)NCCc3ccccc3)O[C@H]2CO)cc1 was read as PAX8 inh HTS -4.
Cc1cc(C(=O)Nc2cccc3c2O[C@@H](CN(C)Cc2ccncc2)[C@H](C)CN([C@H](C)CO)C3=O)n(C)n1 was read as PAX8 inh HTS -1.
Cc1cccc2c1NC(=O)/C2=C\C(=O)c1cccs1 was read as Shn3 inh set2 16, CSC inhib 83*, Mdm2 MdmX PPI 33, Beta cell apopt 6 and Gli-Sufu antag -23.
Screening S=C(Nc1ccc(Oc2ccccc2)cc1)NC1CCCCCC1 returned Shn3 inh set2 9, PAX8 inh HTS 9, CSC inhib 95*, Beta cell apopt 6 and Gli-Sufu antag 15.
`C[C@@H]1CN([C@@H](C)CO)C(=O)c2cc(NS(=O)(=O)c3ccc(F)cc3)ccc2O[C@H]1CN(C)Cc1ccc2c(c1)OCO2` gave PAX8 inh HTS -17.
